Test results: PubChem BioAssay AID1159580 (chemical genetic matrix, 2015)
The campaign covered roughly 5,500 compounds. About 2,000 (36%) were called active. Not shown: some 18% with an inconclusive outcome. Cut-off read from the data, not from the text of the source: active = normalized growth mostly below about 0.91 (no sharp cut-off); inconclusive = no clear call, values can overlap the other calls; inactive = mostly above about 0.92. This is one part of the list.

Assay: chemical genetic growth profiling, strain panel (AID 1159580);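 note: tested at 20 µM; growth read once vehicle control cultures reached saturation at 30 °C; 1 = growth at the plate median or of vehicle wells; lower values mean less growth of the strain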
Conditions: growth OD

Measured: normalized growth

COc1ccccc1N=C(N)SCc1ccccc1
inactive: S. cerevisiae deletion strains, locus YAL013W, strain DEP1, stronger effect = lower value 1.01 | S. cerevisiae deletion strains, locus YBR229C, strain ROT2, stronger effect = lower value 1.01 | S. cerevisiae deletion strains, locus YCL061C, strain MRC1, stronger effect = lower value 1.01 | S. cerevisiae deletion strains, locus YDL101C, strain DUN1, stronger effect = lower value 1 | S. cerevisiae deletion strains, locus YDR150W, strain NUM1, stronger effect = lower value 0.923 | S. cerevisiae deletion strains, locus YEL061C, strain CIN8, stronger effect = lower value 1 | S. cerevisiae deletion strains, locus YGR078C, strain PAC10, stronger effect = lower value 1.01 | S. cerevisiae deletion strains, locus YHR030C, strain SLT2, stronger effect = lower value 1.03 | S. cerevisiae deletion strains, locus YHR087W, strain rtc3, stronger effect = lower value 1.01 | S. cerevisiae deletion strains, locus YJL187C, strain SWE1, stronger effect = lower value 1.01 | S. cerevisiae deletion strains, locus YJR043C, strain POL32, stronger effect = lower value 1.01 | S. cerevisiae deletion strains, locus YJR075W, strain HOC1, stronger effect = lower value 1.01 | S. cerevisiae deletion strains, locus YKL190W, strain CNB1, stronger effect = lower value 1.01 | S. cerevisiae deletion strains, locus YLR039C, strain RIC1, stronger effect = lower value 1.02 | S. cerevisiae deletion strains, locus YLR058C, strain SHM2 (second series), stronger effect = lower value 1.01 | S. cerevisiae deletion strains, locus YLR085C, strain ARP6, stronger effect = lower value 1.03 | S. cerevisiae deletion strains, locus YLR262C, strain YPT6, stronger effect = lower value 0.999 | S. cerevisiae deletion strains, locus YML094W, strain GIM5, stronger effect = lower value 0.988 | S. cerevisiae deletion strains, locus YMR219W, strain ESC1, stronger effect = lower value 1.01 | S. cerevisiae deletion strains, locus YMR263W, strain SAP30, stronger effect = lower value 1.01 | S. cerevisiae deletion strains, locus YMR307W, strain GAS1, stronger effect = lower value 1.06 | S. cerevisiae deletion strains, locus YNL128W, strain TEP1, stronger effect = lower value 1.01 | S. cerevisiae deletion strains, locus YNL153C, strain GIM3, stronger effect = lower value 1 | S. cerevisiae deletion strains, locus YNL298W, strain CLA4 (second series), stronger effect = lower value 0.998 | S. cerevisiae deletion strains, locus YNL322C, strain KRE1, stronger effect = lower value 1.01 | S. cerevisiae deletion strains, locus YNR030W, strain Alg12, stronger effect = lower value 1.02 | S. cerevisiae deletion strains, locus YPL055C, strain LGE1, stronger effect = lower value 0.928 | S. cerevisiae deletion strains, locus YPL241C, strain CIN2, stronger effect = lower value 0.994 | S. cerevisiae deletion strains, locus YPR135W, strain CTF4, stronger effect = lower value 0.962 | S. cerevisiae strains, strain wild type, stronger effect = lower value 1.01
